# The campaign covered roughly 48,000 compounds. About 13,000 (27%) showed an effect of 50% or more. This is one part of the list.
# System: Wolbachia pipientis
# Assay: Anti-Wolbachia Cell-Based Screen
# Assay type: functional
# Set-up: scale not given: in the data most compounds retested in dose-response had high values
# Conditions: 5 µM
row,SMILES,Percent Effect [%]
1,Fc1cccc(N2CCCC3(CN(Cc4cccnc4)CCO3)C2)c1.O=C(O)C(F)(F)F.O=C(O)C(F)(F)F.O=C(O)C(F)(F)F (configuration not stated),2.254
2,COCc1ncn2c1CN(S(=O)(=O)c1cccc(OC)c1)CC2,5.522
3,CC(C)CN1CCCC(c2nc(O)c3cc(F)ccc3n2)C1 (configuration not stated),102.2
4,CCCOc1cc(C)c2c(c1C)C[C@H]([C@H](C)C(=O)O)CC2,-9.304
5,CCCN1CCCC1c1nc(Cc2ccc(F)cc2)no1 (configuration not stated),-11.63
6,CC(C)C(=O)N1CCc2c(CN(C)Cc3ccco3)cncc2C1.Cl.Cl,107
7,COc1cc(C(=O)N2CCCS2(=O)=O)ccc1C,-0.1842
8,Cc1cccc(Nc2nccnc2C2CCCN(CC(=O)N(C)C)C2)n1 (configuration not stated),110.8
9,Cc1cc(Cl)c(C)c(S(=O)(=O)N2CCN(Cc3ccccn3)CC2)c1Cl,101.6
10,O=C(CO)N1CCCn2nnc(Cn3cccn3)c2C1,-5.05
11,Cc1cccc(Cn2c3c(ccc2=O)CCN(Cc2ccoc2)CC3)n1.O=C(O)C(F)(F)F.O=C(O)C(F)(F)F,0.1669
12,CC(C)c1n[nH]c(C(=O)Nc2ccnn2C(C)C)c1Br,-14.02
13,Cc1ccccc1CS(=O)(=O)NCCCN1CCCC1,-20.74
14,COc1ccc(CNC(=O)Nc2ccc(CN3CCOC3=O)cc2)cc1,12.97
15,Cc1ccc(-c2nc(CC(=O)N3CCCC(NC(=O)C(C)C)C3)cs2)o1 (configuration not stated),6.035
16,Cc1ccc2c(c1)CCC21CCN(C(=O)CN(C)C)CC1.O=C(O)C(F)(F)F,-5.589
17,O=C1CC2(CCCCC2)CC(=O)N1CC(O)COCc1ccc(Cl)cc1 (configuration not stated),-11.1
18,O=C(CCO)N1CCOC2(CCCN(C(=O)c3ccco3)C2)C1 (configuration not stated),-2.214
19,O=C(O)C(F)(F)F.O=S(=O)(C1CC1)N1C[C@H](Oc2ccccn2)[C@H]2OCCC[C@H]21,9.296
20,CC(C)(N)C(=O)N1CCC(c2nccnc2Oc2cccc(F)c2)CC1,92.95
21,Cc1c(C(=O)NC2(C#N)CCSC2)cnn1-c1ccccc1Cl (configuration not stated),-17.58
22,Cc1cccc(CN2CCC3(CCCN(Cc4cnn(C)c4)C3)C2)n1.O=C(O)C(F)(F)F.O=C(O)C(F)(F)F (configuration not stated),99.91
23,CSc1nccc(-c2cccc(-c3ccn(CC4COCCO4)n3)c2)n1 (configuration not stated),-11.46
24,CN(Cc1nnc2ccccn12)C(=O)CC1CCCCC1,-9.634
25,O=C(O)C(F)(F)F.c1nc2c(c(NC3CCC3)n1)CCNCC2,-15.15
26,CN(C)C(=O)COCc1ncn2c1CN(c1ncc(F)cn1)CCC2,5.015

row,SMILES,Percent Effect [%]
1,CC1=Nc2c(c(=O)[nH]n2C2CCCC2)C(c2cccnc2)S1 (configuration not stated),106.9
2,Cc1nnc2n1CCN(Cc1c(Cl)ccc3cccnc13)C2,-10.28
3,CN(C)S(=O)(=O)c1ccc(F)c(NC(=O)COCC2CC2)c1,-1.216
4,CCN(Cc1cc(F)c(OC)c(Cl)c1)Cc1nc(COC)no1,-30.92
5,CC(=O)N1CCCc2cc(Nc3nccn(C)c3=O)ccc21,8.205
6,O=C(COCC(F)(F)C(F)F)N1CCC2(CCCN(CC3CC3)C2=O)C1 (configuration not stated),-8.945
7,CC(C)c1nsc(N2CCn3c(nnc3C(F)(F)F)C2)n1,-8.607
8,COCCN1CCC(NCc2c(F)cccc2F)C1 (configuration not stated),93.26
9,FC(F)(F)Sc1ccc(NCc2nnc(C3CC3)o2)cc1,4.65
10,Cc1nn(C)c(C)c1CC(=O)NCc1ccnc(OC2CCCC2)c1,-17.69
11,CCOc1ccc2[nH]c(=O)c(CN(C)CCc3cn[nH]c3)cc2c1,-1.744
12,Cc1cnn(CCNCC(=O)NCc2ccccc2)c1,3.726
13,O=C(Cn1cc(C(=O)O)ccc1=O)Nc1ccc(Cl)cc1F,21.2
14,CNc1nc2c(s1)C(=O)CN(C(=O)NCc1ccccc1)C2,-1.017
15,Cc1cc(C[C@@H]2COC[C@@H]2NC(=O)CN2CCCCCC2)on1,40.3
16,Cc1nncn1CCNC(=O)C(C)(C)c1cccc(Cl)c1,-9.762
17,CCNC(=O)[C@@H]1C[C@@H](NC(=O)c2cccn2C)CN1CCCSC,111.5
18,N#Cc1ccccc1OCCN1CCn2c(nnc2C2CC2)C1,-2.907
19,Cc1ccc(OC[C@@H]2CNC[C@H](C(=O)NCC3CCCO3)C2)cn1 (some centres not stated),2.624
20,Cc1nn(C)cc1CN1CCC(c2ncc(Cl)cc2S(C)(=O)=O)CC1,110.1
21,Cc1cc(C[C@@H]2COC[C@@H]2NC(=O)CNC(=O)N(C)C)on1,-9.814
22,COCc1nc(CNC2CCSCC2)no1,-3.755
23,Cc1csc(N2CCN(CC(=O)Nc3cccnc3)CC2C)n1 (configuration not stated),114.5
24,Cc1nc(CN2CCCC(CCc3cccc(C(F)(F)F)c3)C2)co1 (configuration not stated),-5.657
25,CN(Cc1cnccn1)C(=O)c1ccnc(OC2CCC2)c1,-12.54
26,CS(=O)(=O)c1snnc1C1CCN(Cc2cccnc2)CC1,133.5

# Reference: ChEMBL document CHEMBL3988442, “University of Dundee, Small-Polar-MMV Screening Library” (2021)
